Inconclusive results are not listed. Active and inactive are the calls of the source. Calls come from the whole dose curve; as a rule, active = well fitted activation curve with a large enough effect in the repeat runs; inconclusive = weak or mixed curves; inactive = flat fitted curve, though single readings scatter.
Assay: A CellTox Green Cytotoxicity Assay to monitor cytotoxicity in HepG2 cells - 32 hour (AID 1224883); note: nearly all actives have a fitted effect of over 50% in size
Settings: CellTox Green fluorescence; series mostly up to 76.8 µM; cytotoxicity increase: at the top concentration
Excerpt: National Center for Advancing Translational Sciences [NCATS]
NIH Chemical Genomics Center [NCGC]
U.S. Environmental Protection Agency [EPA]
National Institutes of Environmental Health Sciences [NIEHS]
National Toxicology Program [NTP]
Cell-based models are critical for drug discovery. Determining the natural cytotoxic effects resulting from test compounds is an essential research activity. A CellTox Green Cytotoxicity Assay to monitor cytotoxicity in real time of continues cell culture during 40 hours of the compound treatment was used to screen Tox21 10K library compounds in HepG2 cells. CellTox Green Cytotoxicity Assay is a nonlytic, homogeneous, biofluorescent method to measure cytotoxicity in cell culture after experimental manipulation. The assay system uses a proprietary asymmetric cyanine dye that is excluded from viable cells but preferentially stains the dead cell's DNA. […] Viable cells produce no appreciable increases in fluorescence. Therefore, the fluorescence signal produced by the binding interaction with dead cell DNA is proportional to cytotoxicity.
The mixture of HepG2 cell suspension and reagents were dispensed at 600cells/6 ul/well in 1536-well tissue culture treated black solid bottom plates using a Multidrop dispenser. After the assay plates were incubated at a 37 C/5% CO2 incubator for 5 hours, 23 nL of compounds dissolved in DMSO, positive and negative controls was transferred to the assay plate by a pintool work station. The plates were incubated at 37 C for 40 hours. The fluorescence intensity were measured at 0h, 8h, 16h, 24h, 32h and 40h time points using ViewLux plate reader during compound treatment.
% is set by controls: 0 for no effect and ±100 for the full control effect.

SMILES	cytotoxicity increase
CCOC(=O)C(=O)c1csc(NC=O)n1	-15.1% [at 35.3 µM] (inactive)
NS(=O)(=O)c1ccccc1OC(F)(F)F	-6.66% (inactive)
CCCCC[Si](OCC)(OCC)OCC	-5.91% (inactive)
Cc1nc2n(c(=O)c1CCN1CCC(C(=O)c3ccc(F)cc3)CC1)CCS2	-23.7% [at 35.3 µM] (inactive)
O=C(O)c1c(Cl)ccc(Cl)c1Cl	0.549% (inactive)
COC(/C=C(\C)CCC=C(C)C)OC	-13.7% (inactive)
CCOc1ccc(NC(=O)OC(C)C)cc1OCC	17.1% (inactive)
CCCCCCCC[Si](OCC)(OCC)OCC	-2.14% (inactive)
COc1cc2c3cc1Oc1cc(ccc1O)C[C@@H]1c4c(cc(OC)c(O)c4Oc4ccc(cc4)C[C@@H]3N(C)CC2)CC[N+]1(C)C	-24.7% [at 35.3 µM] (inactive)
CN(C)CCCNCCC#N	-7.57% (inactive)
COCC(=O)Nc1c(I)c(C(=O)NCC(O)CO)c(I)c(C(=O)N(C)CC(O)CO)c1I (stereo not given)	1.83% [at 35.3 µM] (inactive)
C=CCOCC(O)CCl (stereo not given)	-4.68% (inactive)
O=C(O)c1ccc(OCCN2CCCCC2)cc1	-5.94% [at 35.3 µM] (inactive)
C[C@H](CCC(=O)O)[C@H]1CC[C@H]2[C@@H]3[C@H](O)C[C@@H]4C[C@H](O)CC[C@]4(C)[C@H]3C[C@H](O)[C@]12C	-17% [at 35.3 µM] (inactive)
CCCCCCCCCCCCCCCCCCN(C)C	-7.64% [at 35.3 µM] (inactive)
CC(C)COC(=O)COc1ccc(Cl)cc1Cl	13.5% (inactive)
C=CCOCC(CO)(COCC=C)COCC=C	-4.28% [at 35.3 µM] (inactive)
C=C[Si](C)(C)O[Si](C)(C)C=C	-16.6% (inactive)
CCC(=O)c1ccc(O)cc1	-9.05% [at 35.3 µM] (inactive)
CCC(O)C(C)(C)C (stereo not given)	3.65% (inactive)

SMILES	cytotoxicity increase
O=[Si]=O	-20.2% (inactive)
O=P(O)(O)OCC(O)CO (stereo not given)	-13.1% [at 35.3 µM] (inactive)
COc1ccc(N=Nc2cc(C)c(N=Nc3ccc(S(=O)(=O)O)cc3)cc2OC)cc1	-24.9% (inactive)
CC(=O)Nc1ccc(C)cc1	0.0424% (inactive)
CC1(N)CCC(C(C)(C)N)CC1 (stereo not given)	-2.49% (inactive)
CCCOCCOCCOCCO	0.571% (inactive)
Cc1cccc(NC(=S)N(C)C)c1	-5.86% (inactive)
CC(C)COC(=O)CCCCC(=O)OCC(C)C	0.843% (inactive)
C=CCOC(=O)c1ccc(C(=O)OCC=C)c(C(=O)OCC=C)c1	4.45% (inactive)
O=C1c2ccccc2-c2ccccc21	2.56% (inactive)
N#CCCOCCOCCC#N	-4.51% (inactive)
CCOC(=O)OCC/C(SC(=O)OCC)=C(\C)N(C=O)Cc1cnc(C)nc1N	-22.3% [at 35.3 µM] (inactive)
CC(C)SCc1ccco1	-6.84% [at 35.3 µM] (inactive)
CCC(C)(CCC(C)C)C(=O)[O-].CCC(C)(CCC(C)C)C(=O)[O-].[Zn+2] (stereo not given)	-1.64% (inactive)
CCCCCC(=O)OCC	-2.57% (inactive)
CC(=O)OC(C)(C)Cc1ccccc1	-8.33% (inactive)
CCOC(=O)C(C)(C)C	-9.67% (inactive)
O=C(COCCOCCOCC(=O)Nc1c(I)cc(I)c(C(=O)O)c1I)Nc1c(I)cc(I)c(C(=O)O)c1I	-5.36% [at 35.3 µM] (inactive)
CCN(Cc1cccc(S(=O)(=O)O)c1)c1ccccc1	-14% (inactive)
Cc1ccccc1OCC1CO1 (stereo not given)	9.23% (inactive)
